Mtb BioA inh: M. tuberculosis BioA enzyme inhibitors, primary screen, biochemical, plate reader, single point, HTS | inhibition, % at 9.99 µM | purified M. tuberculosis BioA enzyme | actives 0.096% (n = 360,000) | 7,8-diaminopelargonic acid synthase BioA (Mycobacterium tuberculosis); in the data active = inhibition above about 40%; inconclusive = no clear call, values can overlap the other calls
FadD28 FP inh: inhibitors of FadD28 bisubstrate probe binding, primary screen, biochemical, fluorescence polarization, single point; AID 588549, 2011; Mycobacterium tuberculosis FadD28 fatty-acid-AMP ligase; inhibition, % at 12.5 µM; actives 0.22% (n = 360,000); in the data active = inhibition above about 8.5%, passing the limit was not always enough; inconclusive = no clear call, values can overlap the other calls
VHR inh abs: VHR1 phosphatase inhibitors, primary screen, biochemical, absorbance, uHTS; Dual specificity protein phosphatase 3 (Homo sapiens), P51452; actives 0.52% (n = 290,000); recombinant VHR phosphatase, pNPP absorbance; inhibition, % at 13.3 µM; in the data active = inhibition above about 50%
Target sequence (P51452 whole entry, looked up): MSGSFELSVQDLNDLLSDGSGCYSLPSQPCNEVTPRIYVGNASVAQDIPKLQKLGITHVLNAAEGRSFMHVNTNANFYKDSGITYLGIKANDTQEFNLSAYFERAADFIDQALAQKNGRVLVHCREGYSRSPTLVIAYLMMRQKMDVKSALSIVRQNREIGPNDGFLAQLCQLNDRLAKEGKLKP
Mtb hypoxia inh: PubChem AID 1159583 | M. tuberculosis hypoxia-regulated fluorescent reporter, fluorescence | fluorescence inhibition, % (concentration not given with the values) | actives 0.1% (n = 300,000); in the data active = fluorescence inhibition mostly above about 23%, no sharp cut-off; inactive = mostly below about 17%
3CLpro inhibitor: SARS-CoV 3CLpro protease inhibitors, primary screen, biochemical, quenched FRET | Replicase polyprotein 1ab (Severe acute respiratory syndrome coronavirus), P0C6X7 | recombinant SARS-CoV 3CLpro, quenched FRET peptide cleavage | inhibition, % at 6 µM | actives 0.14% (n = 290,000); in the data active = inhibition above about 12%
The depositor's hits bear a star; ? = inconclusive; . = not tested or not shown. Compounds with a hit are over-represented: about 0.7% of the library has one in this group of screens.

SMILES	Mtb BioA inh	FadD28 FP inh	VHR inh abs	Mtb hypoxia inh	3CLpro inhibitor
COc1cc(C=C2C(=O)NN(c3ccccc3)C2=O)cc([N+](=O)[O-])c1O	.	.	.	7	.
O=C(NN=Cc1ccoc1)c1ccc(Br)cc1	.	.	.	2	.
CCN1CCc2c(C#N)c(NCc3ccccc3)nc(N(CC)CC)c2C1	.	-4	56*	18	-3
CC(Oc1ccccc1)c1ccnc2nc(N=CN(C)C)nn12 (centres undefined)	.	.	.	5	.
CN(C)c1ccc(N=Nc2ccc(S(=O)(=O)O)cc2)c2ccccc12	4	14*	20	.	10
O=[N+]([O-])c1cc(S(=O)(=O)Nc2ccccc2)ccc1NCc1cccnc1	0	-1	60*	3	-4
CC(=O)N/C(=N\c1nc(C)cc(C)n1)Nc1ccc2ccccc2c1	-2	1	54*	.	-3
COc1ccccc1/C=C\C(=O)NCC(=O)NN=Cc1ccc(O)cc1O	.	.	.	11	.
Cn1c(=O)c(C(=O)NC2CCCCCC2)c(O)c2ccccc21	-1	3	60*	5	4
COc1cccc(C2C([N+](=O)[O-])=C(N)Oc3c2c(=O)oc2ccccc32)c1 (centres undefined)	0	-1	52*	4	2
CCn1nc(C)c(CN2CCC(Oc3ccc(C(=O)N4CCCC4)cc3)CC2)c1C	-2	-2	57*	6	-2
COC(=O)Cc1c(C)c2ccc(OC(=O)c3ccco3)cc2oc1=O	1	0	-7	6	2
COc1ccc(S(=O)(=O)N2CCOC2CNC(=O)C(=O)NCCc2ccccc2OC)cc1C (centres undefined)	0	0	17	3	-3
COc1cccc(-c2noc(CCC(=O)NCCc3ccccc3)n2)c1	-2	0	58*	-1	3
Cc1ccc(C(=O)COC(=O)c2cccc(NC(=O)c3ccc([N+](=O)[O-])cc3[N+](=O)[O-])c2)cc1	-1	?	16	41*	5
O=C(NN1C(=O)/C(=C/C=C/c2ccco2)SC1=S)c1ccccc1O	-1	58*	5	-8	2
CCOc1cc(/C=N/Nc2ccc(S(=O)(=O)Nc3ccccc3C(=O)O)cc2[N+](=O)[O-])cc(Cl)c1O	0	25*	.	.	.
Cc1ccc(NC(=O)c2ccccc2O)cc1	.	1	54*	16	-4
O=c1c2ccccc2nc(COc2ccccc2)n1N=Cc1ccco1	.	.	.	5	.
CCC(C)C(NC(=O)Nc1ccc(C(C)=O)cc1)C(=O)OC (centres undefined)	.	.	.	3	.
COc1ccc(N/C=C2\CCc3ccccc3C2=O)cc1	4	0	3	7	34*
Cc1ccc(Cc2c(C)nc3nc(SCC(=O)N4CCC5(CC4)OCCO5)nn3c2C)cc1	.	0	31	12	1
CC(C)CC(=O)N1CC=CCC(c2ccc(Cl)cc2)N(Cc2ccc(Cl)cc2)C(=O)C1Cc1ccccc1 (centres undefined)	.	.	.	8	.
COC(=O)[C@@H](Cc1c[nH]c2ccccc12)NC(=O)c1ccc2c(c1)OCO2	0	-3	53*	-18	-4
COC(=O)C1=C(c2cccc(C#N)c2)CC2CCC1N2C(=O)NCCOc1ccc(OC)cc1 (centres undefined)	.	.	.	3	.
SMILES	Mtb BioA inh	FadD28 FP inh	VHR inh abs	Mtb hypoxia inh	3CLpro inhibitor
O=C(Nc1ccc(F)c(Cl)c1)C1CC(=O)n2c(nc3ccccc32)N1 (centres undefined)	.	-1	53*	2	6
CN(CCO)c1ccc(C=NNc2ccc([N+](=O)[O-])cc2S(=O)(=O)Nc2ccccc2C(=O)O)cc1	12	32*	.	17	.
O=C1c2ccccc2C(=O)c2c(NCCCN(CCO)CCO)cccc21	.	1	18	23	-3
Cc1ccc(OCC(=O)NN=Cc2c(C)[nH]n(-c3ccccc3)c2=O)c([N+](=O)[O-])c1	.	.	.	2	.
CC1(C)NC(=O)N(CCCCOc2ccccc2[N+](=O)[O-])C1=O	.	.	35	15	-4
CC(C)(c1cc(Br)c(O)c(Br)c1)c1cc(Br)c(O)c(Br)c1	2	20*	.	.	.
COc1ccc(NC(=O)CCNC(=O)N2CC(=O)Nc3ccccc32)cc1	-1	-4	.	.	.
O=C1c2ccc(-c3nc4ccccc4o3)cc2C(=O)N1Cc1ccccc1	.	-3	.	.	-4
Cc1cc(C)nc(NS(=O)(=O)c2ccc(NC(=O)Cc3ccc(F)cc3)cc2)n1	-3	-1	54*	13	0
O=C(O)CCCN1C(=O)/C(=C\C(Cl)=C\c2ccccc2)SC1=S	1	9.3*	10	9	3
COc1ccc(CN2CCN(Cc3ccc4cc(F)ccc4n3)CC2CCO)c(C)c1C (centres undefined)	-1	-3	51*	-6	-1
COc1ccc(S(=O)(=O)N2CCOCC2)cc1N=Nc1sc(N)nc1-c1ccccc1	.	1	56*	19	2
COc1cccc(N2C(CC(C)=O)c3cc(C(F)(F)F)ccc3S2(=O)=O)c1 (centres undefined)	.	.	.	-3	.
O=C(COC(=O)[C@H](Cc1c[nH]c2ccccc12)NC(=O)c1ccc(Cl)cc1)Nc1ccc2c(c1)OCO2	-1	-5	0	-1	1
CC(C)Cn1c(=O)c(C(=O)Nc2ccncc2)c(O)c2ccccc21	-4	1	.	42*	.
CC(=O)c1ccc(NC(=O)Cc2ccsc2)cc1	2	-2	28	0	3
COc1ccccc1N1CCN(C2CCCN(C(=O)CCn3cncn3)C2)CC1 (centres undefined)	-1	-1	57*	-2	-3
CC(=O)c1cccc(NC(=S)NC2CCCCCCC2)c1	0	14*	26	5	-1
Cc1c(C(=O)NC2CCOC2)oc2c(F)cccc12 (centres undefined)	1	-2	53*	7	-5
COc1ccc(-c2cc(-c3ccccc3)nc(Cl)n2)cc1OC	-1	-6	51*	3	3
CC(=O)N/C(=N/c1nc(C)cc(C)n1)Nc1ccc(NC(C)=O)cc1	0	-4	9	.	-4
COCCn1c(=S)[nH]c2sc3c(c2c1=O)CCC(C)C3 (centres undefined)	2	12*	12	2	3
Cc1ccc(SCC(Cc2ccccc2)N2CCC(C)CCC2=O)cc1 (centres undefined)	.	.	.	5	.
CC(Oc1ccc(Cl)cc1Cl)C(=O)NCCCN1CCOCC1 (centres undefined)	-1	-1	12	0	3
CCSc1ccccc1C(=O)NCCCn1ccnc1	0	-1	24	7	1
CC1COC(=O)C(Cc2ccc(F)cc2)CCC=CCC(CC(=O)NCCO)C(=O)N1 (centres undefined)	.	.	.	5	.
CC=C(C)C(=O)Nc1cccc(C2=NOC3(C2)CC(C(N)=O)N(C(=O)C2CCC(=O)N2)C3)c1 (centres undefined)	.	.	.	1	.
C=CCn1c(CNC(=O)c2ccccc2F)nnc1SCc1nc2ccccc2c(=O)[nH]1	-2	-1	52*	-3	7
